According to the supplement of paper PMC10338343:
± gives the standard deviation.

system: MILI (PIWIL2) piRISC loaded with L1MC piRNA (26 nt); experiment: pre-steady-state target cleavage rate (min^-1); guide: L1MC piRNA 5'p-UAACUAAAUACUAUGCAAGCUGUAGG; MIWI and MILI are mouse PIWI proteins and EfPiwi is from a freshwater sponge; tags in brackets are library labels; higher = faster piRNA-guided slicing of the target; details: auxiliary factor: 500 nM mouse GTSF1
Procedure, shortened: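 A transcribed, DNA-blocked target RNA library […] was incubated at 33 °C for 0–8 or 0–960 min with 1 nM active affinity-purified piRISC carrying one synthetic guide, in HEPES–potassium acetate buffer with or without 500 nM GTSF1 partner protein. Uncleaved targets were then sequenced and normalised to depth and to weakly complementary targets. Data from three trials were pooled, with k3 capped at 0.0001 min^-1, and a burst-and-steady-state fit yielded the pre-steady-state cleavage rate.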
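Also: 1 nM active piRISC with 0.1 nM target library at 33 °C single turnover.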

Sequence	pre-steady-state target cleavage rate
UCCUGGAUGAGCUUGCAUAGAAUUUAGUUA	0.0653 ± 0.017
UCCUGGAUGUCCUUGGAUACUAUUUAGUUA	0.0119 ± 0.0061
UCCUGGAUGUCCUAGCAUAGUAUUUACUUA	0.0287 ± 0.0091
UCCUGGAUGUCGUUGCAUAGUAUUCAGUUA	0.0553 ± 0.018
UCCUGGAUGUCGAAGCAUAGUACUUAGUUA	0.00746 ± 0.0031
UCCUGGAACAGCUAGCAUAGUAUUUUCAAA	0.0419 ± 0.014
UCCUGGAUGUCGAUGCAUACUAUUUAGUUA	0.0178 ± 0.0056
UCCUGCUACAGCUUGCAUACAUUUUAGUUA	0.0121 ± 0.0061
UCCUGGAUGACGUUGCAUAGUAUUUAGAAA	0.0501 ± 0.014
UCCUGGAACAGCUUGCAUAGUAUUAACUUA	0.0356 ± 0.0096
UCCUGGAUGAGCUAGCAUAGUAUUUACAAA	0.0471 ± 0.015
UCCUGGAACAGCAUGCAUAGUAUUUAGAAA	0.196 ± 0.025

same assay, conditions: auxiliary factor: none (no GTSF1)

Sequence	pre-steady-state target cleavage rate
UCCUGGAUGUCGAACCAUAGUAAAAAGUUA	< 0.0001
UCCUGGAUCAGCUUGCAUUCUAUUUACAAA	< 0.0001
UCCUGGAUGUGCUUGCAUAGAUAUUUAGUUA	0.00495 ± 0.0023
UCCUGGAUGUCGAACCAUACUAUUAAGUUA	< 0.0001
